# Measured values reported in PubChem BioAssay AID1159580 (chemical genetic matrix, 2015).
# Screen size: about 5,500 compounds; about 2,000 (36%) were called active. Not shown: some 18% with an inconclusive outcome. The list shows a part of the results. A number with no mark means an inactive call. No stated cut-off is given here; in the data, active means normalized growth mostly below about 0.91 (no sharp cut-off); inconclusive means no clear call, values can overlap the other calls; inactive means mostly above about 0.92.
# Test: chemical genetic growth profiling, strain panel (AID 1159580);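 further: tested at 20 µM; growth read once vehicle control cultures reached saturation at 30 °C; 1 = growth at the plate median or of vehicle wells; lower values mean less growth of the strain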
# Conditions: growth OD
structure (smiles),measurement,setting,value
CC(=O)O[C@@H]1C=C[C@@]2(C)C(C[C@@H](OC(C)=O)[C@@]3(C)C4=CC(=O)O[C@@H](c5ccoc5)[C@]4(C)CCC23)C1(C)C (some centres not stated),normalized growth,"S. cerevisiae deletion strains, locus YJR066W, strain TOR1, hits give low values",0.928
same,normalized growth,"S. cerevisiae deletion strains, locus YJR075W, strain HOC1, hits give low values",1.03
same,normalized growth,"S. cerevisiae deletion strains, locus YKL009W, strain mrt4, hits give low values",0.364 (active)
same,normalized growth,"S. cerevisiae deletion strains, locus YKL068W, hits give low values",0.0545 (active)
same,normalized growth,"S. cerevisiae deletion strains, locus YKL085W, strain MDH1 (second series), hits give low values",0.0525 (active)
same,normalized growth,"S. cerevisiae deletion strains, locus YKL085W, strain MDH1, hits give low values",0.0525 (active)
same,normalized growth,"S. cerevisiae deletion strains, locus YKL160W, strain elf1, hits give low values",0.988
same,normalized growth,"S. cerevisiae deletion strains, locus YKL190W, strain CNB1, hits give low values",1.01
same,normalized growth,"S. cerevisiae deletion strains, locus YKR001C, strain vps1, hits give low values",0.0622 (active)
same,normalized growth,"S. cerevisiae deletion strains, locus YKR026C, strain gcn3, hits give low values",1.01
same,normalized growth,"S. cerevisiae deletion strains, locus YKR091W, strain srl3, hits give low values",0.982
same,normalized growth,"S. cerevisiae deletion strains, locus YLL001W, strain dnm1, hits give low values",1.02
same,normalized growth,"S. cerevisiae deletion strains, locus YLL026W, hits give low values",1.01
same,normalized growth,"S. cerevisiae deletion strains, locus YLL041C, strain sdh2, hits give low values",0.999
same,normalized growth,"S. cerevisiae deletion strains, locus YLR027C, strain aat2, hits give low values",1
same,normalized growth,"S. cerevisiae deletion strains, locus YLR039C, strain RIC1, hits give low values",0.982
same,normalized growth,"S. cerevisiae deletion strains, locus YLR058C, strain SHM2, hits give low values",1.01
same,normalized growth,"S. cerevisiae deletion strains, locus YLR102C, strain apc9, hits give low values",0.0602 (active)
same,normalized growth,"S. cerevisiae deletion strains, locus YLR113W, strain HOG1, hits give low values",1.01
same,normalized growth,"S. cerevisiae deletion strains, locus YLR221C, strain rsa3, hits give low values",1.05
same,normalized growth,"S. cerevisiae deletion strains, locus YLR258W, strain gsy2, hits give low values",0.999
same,normalized growth,"S. cerevisiae deletion strains, locus YLR262C, strain YPT6 (second series), hits give low values",0.96
same,normalized growth,"S. cerevisiae deletion strains, locus YLR262C, strain YPT6, hits give low values",0.986
same,normalized growth,"S. cerevisiae deletion strains, locus YLR268W, strain sec22, hits give low values",0.0676 (active)
same,normalized growth,"S. cerevisiae deletion strains, locus YLR320W, strain mms22, hits give low values",1.02
same,normalized growth,"S. cerevisiae deletion strains, locus YLR330W, strain CHS5, hits give low values",1.01
same,normalized growth,"S. cerevisiae deletion strains, locus YLR342W, strain FKS1 (second series), hits give low values",1.03
same,normalized growth,"S. cerevisiae deletion strains, locus YLR342W, strain FKS1, hits give low values",0.994
same,normalized growth,"S. cerevisiae deletion strains, locus YLR357W, strain rsc2, hits give low values",1.03
same,normalized growth,"S. cerevisiae deletion strains, locus YLR370C, strain arc18, hits give low values",0.983
same,normalized growth,"S. cerevisiae deletion strains, locus YLR371W, strain rom2, hits give low values",0.0619 (active)
same,normalized growth,"S. cerevisiae deletion strains, locus YLR384C, strain iki3, hits give low values",0.983
same,normalized growth,"S. cerevisiae deletion strains, locus YLR418C, strain cdc73, hits give low values",0.0929 (active)
same,normalized growth,"S. cerevisiae deletion strains, locus YML016C, strain PPZ1, hits give low values",1.02
same,normalized growth,"S. cerevisiae deletion strains, locus YML032C, strain rad52, hits give low values",0.15 (active)
same,normalized growth,"S. cerevisiae deletion strains, locus YML120C, strain ndi1, hits give low values",0.994
same,normalized growth,"S. cerevisiae deletion strains, locus YML124C, strain tub3, hits give low values",0.0589 (active)
same,normalized growth,"S. cerevisiae deletion strains, locus YMR058W, strain fet3, hits give low values",0.984
same,normalized growth,"S. cerevisiae deletion strains, locus YMR078C, strain ctf18, hits give low values",0.072 (active)
same,normalized growth,"S. cerevisiae deletion strains, locus YMR125W, strain sto1, hits give low values",0.997
same,normalized growth,"S. cerevisiae deletion strains, locus YMR129W, hits give low values",0.999
same,normalized growth,"S. cerevisiae deletion strains, locus YMR205C, strain PFK2, hits give low values",1
same,normalized growth,"S. cerevisiae deletion strains, locus YMR223W, strain ubp8, hits give low values",0.0665 (active)
same,normalized growth,"S. cerevisiae deletion strains, locus YMR231W, strain pep5, hits give low values",0.991
same,normalized growth,"S. cerevisiae deletion strains, locus YMR263W, strain SAP30, hits give low values",1
same,normalized growth,"S. cerevisiae deletion strains, locus YMR307W, strain GAS1, hits give low values",1.06
same,normalized growth,"S. cerevisiae deletion strains, locus YNL067W, strain RPL9B, hits give low values",1
same,normalized growth,"S. cerevisiae deletion strains, locus YNL071W, strain lat1, hits give low values",0.992
same,normalized growth,"S. cerevisiae deletion strains, locus YNL128W, strain TEP1, hits give low values",1
same,normalized growth,"S. cerevisiae deletion strains, locus YNL153C, strain GIM3, hits give low values",0.998
same,normalized growth,"S. cerevisiae deletion strains, locus YNL183C, strain NPR1, hits give low values",0.956
same,normalized growth,"S. cerevisiae deletion strains, locus YNL209W, strain ssb2, hits give low values",0.985
same,normalized growth,"S. cerevisiae deletion strains, locus YNL233W, strain BNI4, hits give low values",1
same,normalized growth,"S. cerevisiae deletion strains, locus YNL248C, strain rpa49, hits give low values",0.961
same,normalized growth,"S. cerevisiae deletion strains, locus YNL250W, strain rad50, hits give low values",0.065 (active)
same,normalized growth,"S. cerevisiae deletion strains, locus YNL271C, strain bni1, hits give low values",0.0603 (active)
same,normalized growth,"S. cerevisiae deletion strains, locus YNL298W, strain CLA4, hits give low values",0.0602 (active)
same,normalized growth,"S. cerevisiae deletion strains, locus YNL307C, strain MCK1, hits give low values",0.069 (active)
same,normalized growth,"S. cerevisiae deletion strains, locus YNL322C, strain KRE1 (second series), hits give low values",0.985
same,normalized growth,"S. cerevisiae deletion strains, locus YNL322C, strain KRE1, hits give low values",1.02
same,normalized growth,"S. cerevisiae deletion strains, locus YNR049C, strain mso1, hits give low values",0.975
same,normalized growth,"S. cerevisiae deletion strains, locus YNR052C, strain pop2, hits give low values",0.112 (active)
same,normalized growth,"S. cerevisiae deletion strains, locus YOL006C, strain TOP1, hits give low values",0.901
same,normalized growth,"S. cerevisiae deletion strains, locus YOL147C, strain pex11, hits give low values",0.0888 (active)
same,normalized growth,"S. cerevisiae deletion strains, locus YOR001W, strain rrp6, hits give low values",1.01
same,normalized growth,"S. cerevisiae deletion strains, locus YOR061W, strain CKA2, hits give low values",1.01
same,normalized growth,"S. cerevisiae deletion strains, locus YOR069W, strain VPS5, hits give low values",1.01
same,normalized growth,"S. cerevisiae deletion strains, locus YOR070C, strain gyp1, hits give low values",0.991
same,normalized growth,"S. cerevisiae deletion strains, locus YOR080W, strain dia2, hits give low values",0.984
same,normalized growth,"S. cerevisiae deletion strains, locus YOR083W, strain WHI5, hits give low values",1
same,normalized growth,"S. cerevisiae deletion strains, locus YOR106W, strain vam3, hits give low values",0.997
same,normalized growth,"S. cerevisiae deletion strains, locus YOR136W, strain idh2, hits give low values",0.0732 (active)
same,normalized growth,"S. cerevisiae deletion strains, locus YOR144C, strain elg1, hits give low values",0.131 (active)
same,normalized growth,"S. cerevisiae deletion strains, locus YOR184W, strain ser1, hits give low values",0.0712 (active)
same,normalized growth,"S. cerevisiae deletion strains, locus YOR231W, strain MKK1, hits give low values",0.985
same,normalized growth,"S. cerevisiae deletion strains, locus YOR265W, strain rbl2, hits give low values",0.985
same,normalized growth,"S. cerevisiae deletion strains, locus YOR270C, strain vph1, hits give low values",0.885
same,normalized growth,"S. cerevisiae deletion strains, locus YOR290C, strain snf2, hits give low values",0.956
same,normalized growth,"S. cerevisiae deletion strains, locus YOR316C, strain cot1, hits give low values",0.0594 (active)
same,normalized growth,"S. cerevisiae deletion strains, locus YPL051W, strain arl3, hits give low values",0.996
same,normalized growth,"S. cerevisiae deletion strains, locus YPL055C, strain LGE1, hits give low values",0.968
same,normalized growth,"S. cerevisiae deletion strains, locus YPL078C, strain atp4, hits give low values",0.982
same,normalized growth,"S. cerevisiae deletion strains, locus YPL106C, strain sse1, hits give low values",0.975
same,normalized growth,"S. cerevisiae deletion strains, locus YPL240C, strain hsp82, hits give low values",0.993
same,normalized growth,"S. cerevisiae deletion strains, locus YPL241C, strain CIN2, hits give low values",1.01
same,normalized growth,"S. cerevisiae deletion strains, locus YPL256C, strain CLN2, hits give low values",0.948
same,normalized growth,"S. cerevisiae deletion strains, locus YPR119W, strain clb2, hits give low values",0.0629 (active)
same,normalized growth,"S. cerevisiae deletion strains, locus YPR141C, strain kar3, hits give low values",0.0773 (active)
same,normalized growth,"S. cerevisiae deletion strains, locus YPR163C, strain tif3, hits give low values",0.0691 (active)
same,normalized growth,"S. cerevisiae deletion strains, locus YPR167C, strain met16, hits give low values",0.0608 (active)
same,normalized growth,"S. cerevisiae deletion strains, strain wtn01, hits give low values",0.0601 (active)
same,normalized growth,"S. cerevisiae strains, strain wild type, hits give low values",1.02
